# Test results published in PubChem BioAssay (NCATS).
# Where “and” joins values, the source holds several entries; their conditions need not be identical. Identical values can stand only once. Records with an inconclusive call do not appear. Calls of active or inactive are those of the source. Unless noted, calls follow the shape of the dose curve; as a rule, active = well fitted curve in the direction sought with a large enough effect; inconclusive = small, poorly fitted or top-dose-only effect, or another doubt; inactive = no such curve, though single readings can be large; an effect the other way counts as inactive or inconclusive.
# Columns and labels:
# [1] = biological target: Cytochrome P450 3A4 (Homo sapiens) (UniProt P08684); test: qHTS Assay for Inhibitors and Substrates of Cytochrome P450 3A4 (AID 884); also: nearly all actives have a fitted effect of over 50% in size; also: potency is read from the fitted curve at half-maximal effect; as to activity change, negative = inhibition: % is scaled to controls: 0 for no effect and ±100 for the full control effect
# Cytochrome P450 3A4 (Homo sapiens), sequence (P08684 whole entry, looked up): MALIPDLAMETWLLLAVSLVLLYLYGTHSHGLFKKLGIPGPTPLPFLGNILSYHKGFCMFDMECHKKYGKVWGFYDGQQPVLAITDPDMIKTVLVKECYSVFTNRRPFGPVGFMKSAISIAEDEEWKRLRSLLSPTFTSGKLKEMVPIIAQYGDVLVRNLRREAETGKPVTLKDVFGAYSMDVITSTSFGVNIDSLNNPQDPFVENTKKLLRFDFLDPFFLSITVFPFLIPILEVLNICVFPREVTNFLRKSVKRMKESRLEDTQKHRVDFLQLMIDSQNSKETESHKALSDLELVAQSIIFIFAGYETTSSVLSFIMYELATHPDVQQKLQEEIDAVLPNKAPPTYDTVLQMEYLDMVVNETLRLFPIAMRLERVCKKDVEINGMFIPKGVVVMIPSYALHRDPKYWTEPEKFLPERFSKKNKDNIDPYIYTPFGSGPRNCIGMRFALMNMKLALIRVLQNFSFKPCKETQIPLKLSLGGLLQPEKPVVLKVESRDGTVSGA
# Method in brief: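 Luminescent readout of luciferin produced by CYP3A4 (20 nM) dealkylation of Luciferin-PPXE, 25 uM (its KM). NADPH-driven reaction ran 60 min at RT after 10 min compound preincubation; data scaled to 57 uM ketoconazole as 100% inhibition.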
# [2] = qHTS Assay for Lipid Storage Modulators (AID 1519; calls by dose curve; as to activity change, negative = inhibition: % is scaled to controls: 0 for no effect and ±100 for the full control effect); settings: Drosophila S3 cells, BODIPY lipid droplet/cell ratio, laser cytometry, cells loaded with oleic acid; for activity change, negative = inhibition: at 57.5 µM (top of the series)
# Method in brief: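 Cells seeded at 5,000 per well were treated with compounds over a concentration series and loaded with oleic acid (400 uM, as added). Lipid droplet fluorescence (488 nm excitation, 500-530 nm channel) was read by laser-scanning cytometry and normalized to 20 uM Triacsin C.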
# [3] = biological target: Ubiquitin carboxyl-terminal hydrolase 1 (Homo sapiens) (UniProt O94782); test: Inhibitors of USP1/UAF1: Pilot qHTS (AID 504865); also: nearly all actives have a fitted effect of over 35% in size; also: potency is read from the fitted curve at half-maximal effect
# Ubiquitin carboxyl-terminal hydrolase 1 (Homo sapiens), sequence (O94782 whole entry, looked up): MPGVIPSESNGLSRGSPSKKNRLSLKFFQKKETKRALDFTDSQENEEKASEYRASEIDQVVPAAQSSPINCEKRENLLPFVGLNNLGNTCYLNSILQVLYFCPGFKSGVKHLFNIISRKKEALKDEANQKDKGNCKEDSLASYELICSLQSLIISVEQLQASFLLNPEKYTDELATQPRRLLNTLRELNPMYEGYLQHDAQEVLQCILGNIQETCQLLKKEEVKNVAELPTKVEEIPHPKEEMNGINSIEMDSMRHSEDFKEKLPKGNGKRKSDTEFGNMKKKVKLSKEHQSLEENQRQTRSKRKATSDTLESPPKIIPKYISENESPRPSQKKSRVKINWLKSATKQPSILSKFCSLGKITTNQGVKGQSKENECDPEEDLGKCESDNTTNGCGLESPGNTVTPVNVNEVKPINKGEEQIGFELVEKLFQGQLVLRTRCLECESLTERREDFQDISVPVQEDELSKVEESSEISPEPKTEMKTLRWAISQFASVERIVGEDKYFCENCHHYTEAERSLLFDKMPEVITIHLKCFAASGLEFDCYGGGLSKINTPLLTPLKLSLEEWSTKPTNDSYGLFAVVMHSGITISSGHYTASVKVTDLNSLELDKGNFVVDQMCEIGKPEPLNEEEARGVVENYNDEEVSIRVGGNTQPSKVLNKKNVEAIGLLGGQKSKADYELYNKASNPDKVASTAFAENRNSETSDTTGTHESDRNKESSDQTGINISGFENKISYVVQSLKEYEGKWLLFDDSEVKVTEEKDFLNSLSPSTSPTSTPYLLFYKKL
# Method in brief: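 In 50mM HEPES pH 7.8 containing 0.5mM EDTA, 1mM TCEP, 0.1 mg/ml BSA and 0.01% Tween-20, 1nM USP1/UAF1 is exposed to compound for 15 min, then Ub-Rho (150nM final) is added and fluorescence is read over time.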
# [4] = Confirmation and Secondary Assay for Modulators of Hemoglobin Beta Chain Splicing at IVS2 654 locus (AID 910);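 also: HeLa cells stably carrying EGFP split by mutant beta-globin IVS2-654 intron; % of control where 0% means no effect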
# Method in brief: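 Readout: per-well total peak green fluorescence (488 nm ex, 500–520 nm em) from objects 5–250 µm, reflecting correct splicing of an EGFP-654 reporter. Compounds were applied for 2 days at 37 °C to overnight-plated HeLa EGFP-654 cells; controls were DMSO and 500 nM IVS2-654 PNA.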
# [5] = Confirmation and Secondary Assay for Modulators of Hemoglobin Beta Chain Splicing at IVS2 705 locus (AID 930);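 also: HeLa cells stably expressing the EGFP-705 splicing reporter; GFP fluorescence per well restored by corrected splicing of the IVS2-705 intron in EGFP; % of control where 0% means no effect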
# Method in brief: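 Read-out: total peak GFP fluorescence per well (488 nm excitation, 500-520 nm emission) by laser-scanning cytometry. Cells: HeLa EGFP-705 splicing reporter, 2 days compound exposure in Optimem/2% FCS.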
# [6] = biological target: ATP-dependent 6-phosphofructokinase (Trypanosoma brucei brucei) (UniProt O15648); test: qHTS Assay to Find Inhibitors of T. brucei phosphofructokinase: hit validation (AID 492961);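 also: luminescence reports ADP formed as PFK phosphorylates fructose-6-phosphate with ATP; % is scaled to controls: 0 for no effect and ±100 for the full control effect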
# ATP-dependent 6-phosphofructokinase (Trypanosoma brucei brucei), sequence (O15648 whole entry, looked up): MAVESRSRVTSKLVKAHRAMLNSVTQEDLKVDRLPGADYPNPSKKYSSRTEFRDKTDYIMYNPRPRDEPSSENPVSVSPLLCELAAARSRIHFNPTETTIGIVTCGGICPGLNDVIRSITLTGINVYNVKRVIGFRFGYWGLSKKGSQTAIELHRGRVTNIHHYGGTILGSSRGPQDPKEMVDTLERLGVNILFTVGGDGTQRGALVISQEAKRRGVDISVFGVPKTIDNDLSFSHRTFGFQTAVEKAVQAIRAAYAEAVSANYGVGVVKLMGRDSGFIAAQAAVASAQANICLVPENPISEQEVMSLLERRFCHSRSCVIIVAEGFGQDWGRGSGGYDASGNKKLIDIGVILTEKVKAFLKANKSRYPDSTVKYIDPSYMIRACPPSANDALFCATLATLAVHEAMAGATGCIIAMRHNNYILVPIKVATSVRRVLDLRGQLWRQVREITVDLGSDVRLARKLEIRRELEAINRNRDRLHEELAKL
# Method in brief: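 ADP-Glo luminescence read-out of ADP formed by 1.25 nM PFK from 0.1 mM ATP and 0.5 mM F6P (TEA pH 8.0, 45 min, RT). Compounds titrated; activity normalized to no-enzyme and full-enzyme controls.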
# [7] = biological target: Luciferin 4-monooxygenase (Photinus pyralis) (UniProt P08659); test: Biochemical firefly luciferase enzyme assay for NPC (AID 624030);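 also: purified P. pyralis luciferase at 10 nM with luciferin and ATP substrate; 0% = DMSO and -100% = full luciferase inhibition by PTC124 control; nearly all actives have a fitted effect of over 70% in size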
# Luciferin 4-monooxygenase (Photinus pyralis), sequence (P08659 whole entry, looked up): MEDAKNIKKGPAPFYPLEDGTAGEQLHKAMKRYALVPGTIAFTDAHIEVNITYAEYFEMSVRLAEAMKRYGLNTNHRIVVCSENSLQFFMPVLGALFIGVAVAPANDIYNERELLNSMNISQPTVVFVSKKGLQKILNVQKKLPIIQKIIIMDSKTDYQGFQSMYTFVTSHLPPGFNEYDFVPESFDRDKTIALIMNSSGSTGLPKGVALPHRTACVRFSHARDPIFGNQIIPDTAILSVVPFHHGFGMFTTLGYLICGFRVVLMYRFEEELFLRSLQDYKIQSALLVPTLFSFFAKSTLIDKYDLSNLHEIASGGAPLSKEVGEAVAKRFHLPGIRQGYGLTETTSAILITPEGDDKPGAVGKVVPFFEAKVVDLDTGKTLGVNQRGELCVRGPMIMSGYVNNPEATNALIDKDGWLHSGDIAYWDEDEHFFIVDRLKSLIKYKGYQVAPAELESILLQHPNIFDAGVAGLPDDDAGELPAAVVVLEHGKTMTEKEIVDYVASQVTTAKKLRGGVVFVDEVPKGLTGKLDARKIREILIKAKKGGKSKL
# Method in brief: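 Direct inhibition of firefly luciferase enzyme (10 nM final, 50 mM Tris Acetate) assessed by luminescence within 5 minutes. Percent activity scaled between DMSO and PTC124 positive control, with concentration-effect curves classified by fit quality and response.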
# [8] = qHTS profiling for inhibitors of Plasmodium falciparum proliferation (AID 504749); also: potency is read from the fitted curve at half-maximal effect;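 as to activity, negative = inhibition: 0% = DMSO vehicle and full inhibition = artemisinin control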; as to all read-outs here: nearly all actives have a fitted effect of over 60% in size; settings: P. falciparum in erythrocytes, SYBR Green DNA, 72 h; for activity, negative = inhibition: at 28.7 µM (top of the series)
# Method in brief: (§1)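 SYBR Green fluorescence of parasite DNA, read after lysis and overnight dark incubation, measured growth over 72 h in erythrocyte culture at 0.3% parasitemia and 2.5% hematocrit. Data normalised to DMSO and 0.29 uM artemisinin, with plate-drift correction.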
# [9] = tested on: AS120; test: as above; settings: P. falciparum in erythrocytes, SYBR Green DNA, 72 h; series mostly up to 28.7 µM
# Method in brief: as §1
# [10] = tested on: ATS189; test: as above; settings: P. falciparum in erythrocytes, SYBR Green DNA, 72 h; series mostly up to 28.7 µM
# Method in brief: as §1
# [11] = tested on: DFO2036; test: as above; settings: P. falciparum in erythrocytes, SYBR Green DNA, 72 h; series mostly up to 28.7 µM
# Method in brief: as §1
# [12] = biological target: Cytochrome P450 1A2 (Homo sapiens) (UniProt P05177); test: p450-cyp1a2 (AID 410; calls by dose curve;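 also: -100% = full effect of reference inhibitor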)
# Cytochrome P450 1A2 (Homo sapiens), sequence (P05177 whole entry, looked up): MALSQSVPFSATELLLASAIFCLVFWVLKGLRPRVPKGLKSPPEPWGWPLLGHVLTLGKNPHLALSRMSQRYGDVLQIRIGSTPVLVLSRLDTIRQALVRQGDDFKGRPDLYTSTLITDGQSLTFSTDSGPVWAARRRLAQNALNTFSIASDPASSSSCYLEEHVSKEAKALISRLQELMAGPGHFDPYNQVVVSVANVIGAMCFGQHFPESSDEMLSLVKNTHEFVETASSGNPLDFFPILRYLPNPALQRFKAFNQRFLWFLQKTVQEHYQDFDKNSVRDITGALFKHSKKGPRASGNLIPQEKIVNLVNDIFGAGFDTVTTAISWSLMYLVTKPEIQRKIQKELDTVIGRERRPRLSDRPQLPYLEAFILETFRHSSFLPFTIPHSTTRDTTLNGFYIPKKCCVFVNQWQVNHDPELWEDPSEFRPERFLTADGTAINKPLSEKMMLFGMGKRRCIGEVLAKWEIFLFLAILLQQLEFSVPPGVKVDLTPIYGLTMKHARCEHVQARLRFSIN
# Method in brief: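 O-Demethylation of luciferin 6' methyl ether by human CYP1A2 is monitored as luciferase luminescence. Substrate sits at Km (100uM); enzyme is 20nM. Values are scaled to 57 uM furafylline as maximal inhibition.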
# [13] = biological target: Glucocorticoid receptor (Homo sapiens) (UniProt P04150); test: GR-GFP Redistribution (AID 450;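 active = compounds whose dose series gives a full or clear partial fitted curve of increased nuclear translocation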; also: potency is read from the fitted curve at half-maximal effect); settings: U2OS GR-GFP nuclear translocation, laser cytometry, 2 h
# Glucocorticoid receptor (Homo sapiens), sequence (P04150 whole entry, looked up, the tested form may be a part): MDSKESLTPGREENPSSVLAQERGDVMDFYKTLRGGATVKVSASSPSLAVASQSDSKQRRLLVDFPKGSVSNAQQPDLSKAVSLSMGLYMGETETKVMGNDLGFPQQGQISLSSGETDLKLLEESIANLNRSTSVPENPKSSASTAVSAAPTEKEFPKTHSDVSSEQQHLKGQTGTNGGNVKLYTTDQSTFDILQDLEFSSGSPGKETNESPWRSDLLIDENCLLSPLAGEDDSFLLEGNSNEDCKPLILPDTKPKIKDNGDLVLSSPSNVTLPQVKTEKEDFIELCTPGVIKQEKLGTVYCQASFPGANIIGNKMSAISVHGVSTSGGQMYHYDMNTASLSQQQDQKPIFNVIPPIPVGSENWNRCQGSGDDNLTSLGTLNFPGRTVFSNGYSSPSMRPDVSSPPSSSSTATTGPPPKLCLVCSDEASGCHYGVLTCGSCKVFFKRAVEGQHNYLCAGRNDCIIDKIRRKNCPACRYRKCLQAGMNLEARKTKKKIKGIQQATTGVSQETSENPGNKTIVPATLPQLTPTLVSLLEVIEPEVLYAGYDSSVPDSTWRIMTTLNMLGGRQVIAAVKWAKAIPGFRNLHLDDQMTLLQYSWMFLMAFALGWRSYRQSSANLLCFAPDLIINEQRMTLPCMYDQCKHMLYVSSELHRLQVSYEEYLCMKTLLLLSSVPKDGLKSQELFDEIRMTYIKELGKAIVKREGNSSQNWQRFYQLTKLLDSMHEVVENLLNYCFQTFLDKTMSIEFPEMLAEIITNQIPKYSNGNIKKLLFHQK
# [14] = biological target: Glucocorticoid receptor (Homo sapiens) (UniProt P04150); test: GR-EFC Redistribution (AID 451; calls by dose curve; also: potency is read from the fitted curve at half-maximal effect); settings: CHO-K1 GR-EFC translocation, beta-gal luminescence, 2 h
# Method in brief: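 Translocation of GR-ED fusion to nuclear EA restores b-gal, read by luminescence after 1 h room-temperature detection. Engineered CHO-K1 biosensor cells, 1,000/well, exposed 2 h at 37 C to titrations up to 46 uM final.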
# [15] = biological target: Mitogen-activated protein kinase 10 (Mus musculus) (UniProt Q61831); test: JNK3 AlphaScreen Assay (AID 530; active = well fitted curve in either direction with a large enough effect, not every such curve was filed as active;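 also: kinase came from lysate of stimulated human HepG2 cells; signal reports phosphorylation of biotinylated GST-cJun 1-79 at Ser73 with 10 µM ATP; % is scaled to controls: 0 for no effect and ±100 for the full control effect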)
# Method in brief: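 qHTS titrations with 15 min compound pre-incubation before adding ATP (10 uM final). Read-out: AlphaScreen of Ser73-phosphorylated biotin-GST-cJun using HepG2 lysate JNK3 activated by IL-1β and TNFα.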
# [16] = biological target: Cytochrome P450 3A4 (Homo sapiens) (UniProt P08684); test: qHTS Assay for Activators of Cytochrome P450 3A4 (AID 885); also: nearly all actives have a fitted effect of over 65% in size
# Method in brief: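 Using 20nM recombinant human CYP3A4 in potassium phosphate (200mM), substrate Luciferin-PPXE at 25uM, luminescent luciferin detection followed a 60-min RT NADPH reaction; data scaled to 57 uM ketoconazole.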
# [17] = measured here: cell count channel max response
# [18] = measured here: lipid channel max response
structure (smiles),measurement,setting,value
CC[C@@H]1CN2CC[C@@H]1C[C@H]2[C@H](O)c1ccnc2ccc(OC)cc12,Potency,[1],inactive
same,"activity change, negative = inhibition",[2],-1.21% (inactive)
same,max response,[2]; [17],1.88%
same,max response,[2]; [18],1.41%
same,Potency,[3],inactive
CC(CCC(=O)O)C1CCC2C3CC[C@H]4CC(O)CC[C@@]4(C)C3CC[C@@]12C (stereo not given in full),"activity change, negative = inhibition",[2],-0.0455% (inactive)
same,max response,[2]; [17],5.89%
same,max response,[2]; [18],10.6%
same,Potency,[3],79.4 µM (active)
COc1cc2c(cc1OC)[C@@]13CCN4CC5=CCOC6CC(=O)N2C1[C@H]6[C@@H]5C[C@@H]43 (stereo not given in full),Potency,[1],inactive
same,Potency,[4],inactive
same,Potency,[5],inactive
same,"activity change, negative = inhibition",[2],14% (inactive)
same,max response,[2]; [17],9.29%
same,max response,[2]; [18],26.2%
same,Potency,[6],inactive
same,Potency,[3],inactive
same,Potency,[7],inactive
same,"activity, negative = inhibition",[8]; parasite line A,-1.63% (inactive)
same,"activity, negative = inhibition",[8]; parasite line B,1.63% (inactive)
same,Potency,[9],inactive
same,Potency,[10],inactive
same,Potency,[11],inactive
CNC(C)[C@@H](O)c1ccccc1 (stereo not given in full),Potency,[1],inactive
same,Potency,[5],inactive
same,"activity change, negative = inhibition",[2],-6.91% (inactive)
same,max response,[2]; [17],19.3%
same,max response,[2]; [18],12.8%
same,Potency,[6],inactive
same,Potency,[7],inactive
same,"activity, negative = inhibition",[8]; parasite line A,-2.9% (inactive)
same,"activity, negative = inhibition",[8]; parasite line B,-5.29% (inactive)
same,Potency,[9],inactive
same,Potency,[10],inactive
same,Potency,[11],inactive
COc1cc2c(c(OC)c1OC)-c1ccc(O)c(=O)cc1[C@@H](NC(C)=O)CC2,Potency,[12],inactive
same,Potency,[13],> 46 µM (inactive)
same,Potency,[14],> 46 µM (inactive)
same,outcome,[15],inactive
same,Potency,[1],inactive
same,"activity change, negative = inhibition",[2],3.54% (inactive)
same,max response,[2]; [17],16.1%
same,max response,[2]; [18],20.6%
CCCCCCCCCc1ccc(O)cc1,outcome,[15],inactive
same,Potency,[16],inactive
same,Potency,[4],inactive
same,Potency,[5],inactive
same,"activity change, negative = inhibition",[2],4.47% (inactive)
same,max response,[2]; [17],4.78%
same,max response,[2]; [18],11%
CCCCSP(=O)(SCCCC)SCCCC,Potency,[1],inactive
same,Potency,[4],inactive
same,Potency,[5],inactive
same,"activity change, negative = inhibition",[2],12.5% (inactive)
same,max response,[2]; [17],36.8%
same,max response,[2]; [18],52%
same,Potency,[3],inactive
CCC(C)C1O[C@]2(C=CC1C)CC1CC(C/C=C(\C)[C@H](OC3CC(OC)C(O[C@H]4CC(OC)[C@@H](O)C(C)O4)C(C)O3)[C@@H](C)/C=C/C=C3\COC4C(O)C(C)=C[C@H](C(=O)O1)[C@@]34O)O2 (stereo not given in full),Potency,[1],inactive
same,Potency,[4],inactive
same,Potency,[5],inactive
same,"activity change, negative = inhibition",[2],-5.38% (inactive)
same,max response,[2]; [17],-1.86%
same,max response,[2]; [18],-6.99%
same,Potency,[6],inactive
same,Potency,[7],inactive
same,Potency,[8]; parasite line A,4.47 µM (active)
same,Potency,[8]; parasite line B,8.91 µM (active)
same,Potency,[9],10 µM (active)
same,Potency,[10],11.2 µM (active)
same,Potency,[11],11.2 µM (active)
C=C[C@H]1CN2CCC1C[C@@H]2C(O)c1ccnc2ccccc12 (stereo not given in full),Potency,[1],inactive
same,"activity change, negative = inhibition",[2],7.24% (inactive)
same,max response,[2]; [17],20.2%
same,max response,[2]; [18],27.5%
same,Potency,[3],inactive
CC([C@H](O)c1ccccc1)N(C)C (stereo not given in full),Potency,[1],inactive
same,Potency,[4],inactive
same,"activity change, negative = inhibition",[2],4.16% (inactive)
same,max response,[2]; [17],14.6%
same,max response,[2]; [18],17.5%
same,Potency,[6],inactive
same,Potency,[3],inactive
same,Potency,[7],inactive
same,"activity, negative = inhibition",[8]; parasite line A,3.7% (inactive)
same,"activity, negative = inhibition",[8]; parasite line B,-27.1% (inactive)
same,Potency,[9],inactive
same,Potency,[10],inactive
same,Potency,[11],inactive
COc1cc(C2c3cc4c(cc3C(O)[C@H]3COC(=O)C23)OCO4)cc(OC)c1OC (stereo not given in full),"activity change, negative = inhibition",[2],6.7% (inactive) and 5.22% (inactive)
same,max response,[2]; [17],-4.29% and 22%
same,max response,[2]; [18],2.15% and 29.3%
same,Potency,[3],inactive
CCC(=O)Nc1ccc(Cl)c(Cl)c1,Potency,[1],15.8 µM (active)
same,Potency,[16],inactive
same,Potency,[4],inactive
same,Potency,[5],inactive
same,"activity change, negative = inhibition",[2],7.8% (inactive)
same,max response,[2]; [17],9.78%
same,max response,[2]; [18],21.3%
same,Potency,[3],inactive
